Test results from PubChem BioAssay AID1259415 (National Center for Advancing Translational Sciences (NCATS), 2018).
“And” between values parts separate entries of the source, which are not always exact repeats. Identical values can stand only once. Out of some 410,000 compounds screened, about 18,000 (4.4%) were called active. Roughly 7% stayed inconclusive and do not appear here. What follows is part of a selection rich in actives, with near analogues and random picks from the rest. A number with no mark means an inactive call. No stated cut-off is given here; in the data, active means activity change below about -60%; inconclusive means no clear call, values can overlap the other calls; inactive means above about -39%.
On the % scale 0 is the no-effect control and ±100 the full control effect.

Assay: qHTS Assay for inhibitors of the human cytomegalovirus (HCMV)
Conditions: HFF cells, HCMV-luciferase reporter, 72 h; at 57.5 µM; active compounds read low
How it was run: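 Human foreskin fibroblasts infected with luciferase-reporter HCMV at MOI 1 PFU/cell, compounds at two doses. Luciferase measured 72 h post infection; normalized to buffer-only basal and Salinomycin (10uM) controls.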
In the case of `Cc1ccc(CCC(=O)Nc2ncc(Cc3cc(Cl)ccc3Cl)s2)o1`, the activity change, negative = inhibition is reported as -89.7% (active). In the case of `CN(C)c1ccc(C(CNS(=O)(=O)c2cc(F)ccc2F)N2CCOCC2)cc1` (centres undefined), the activity change, negative = inhibition is reported as -0.38%. For `Cc1cc(C)cc(OCC(=O)OCC(=O)NC2CCCC2)c1`, the activity change, negative = inhibition was 0%. `O=C1CC(c2ccc(F)cc2F)c2cc3c(cc2N1)OCO3` (centres undefined) showed an activity change, negative = inhibition of -1.6%. Compound `COc1ccccc1NC(=O)c1cc(Cl)nnc1Cl` has an activity change, negative = inhibition of -22.5%. Work on `COc1ccc(-c2cn3nc(N4CCCC(C(=O)NCCCOC(C)C)C4)sc3n2)cc1` (centres undefined) yielded an activity change, negative = inhibition of 0%. Work on `COc1cccc(C(=O)NC2(C(F)(F)F)C(=O)Nc3c2c(=O)[nH]c(=O)n3-c2ccc(C)cc2)c1` (centres undefined) yielded an activity change, negative = inhibition of 23.5%. Work on `Cc1c(C(=O)OC(C)C)sc(NC(=O)c2cccnc2)c1C#N` yielded an activity change, negative = inhibition of 4.66%. `Cc1cc(NC(=O)C(C)SCC(=O)Nc2ccccc2N2CCCCC2)no1` (centres undefined) showed an activity change, negative = inhibition of -18.8%. With `FC(F)(F)c1nc(-c2ccccc2)ncc1-c1nnnn1-c1ccccc1` the activity change, negative = inhibition was -66.2% (active). In the case of `Cn1c(=O)n(C)c2cc(NS(=O)(=O)c3ccc(F)cc3)ccc21`, the activity change, negative = inhibition is reported as 1.03% and 221%. Work on `COc1ccc(CCC(=O)N2CCN(S(=O)(=O)c3ccc(OC)cc3)CC2)cc1` yielded an activity change, negative = inhibition of -31.5%. Work on `CCn1cc(C(=O)OCC(=O)Nc2cccc(C)c2)c(=O)c2ccc(C)nc21` yielded an activity change, negative = inhibition of 37.7%. Compound `CC1(C)C(C=C(Cl)Cl)C1C(=O)NC(O)C(=O)c1ccccc1` (centres undefined) has an activity change, negative = inhibition of -33.9%. `Cc1cc(=O)oc2cc(OC(C)C(=O)Nc3ccc(N4CCOCC4)cc3)ccc12` (centres undefined) showed an activity change, negative = inhibition of 5.98%. With `O=c1onc(-c2cccs2)n1Cc1ccccc1` the activity change, negative = inhibition was -71.3% (active). In the case of `C/C(N)=C(/C#N)C(=O)COC(=O)C1=NN(c2ccccc2)C(=O)CC1`, the activity change, negative = inhibition is reported as 36.4%. Work on `CCOc1ccc(OCc2ccc(C(=O)N(C)c3ccccc3)o2)cc1` yielded an activity change, negative = inhibition of 41.3%. For `CCCn1c2ccccc2c2cnn(CC(=O)N(CC)c3cc(C)ccc3C)c(=O)c21`, the activity change, negative = inhibition was -37.8%. `Cc1cn(C2C=CC(CO)O2)c(=O)[nH]c1=O` (centres undefined) gave an activity change, negative = inhibition of -30.1%. `COc1ccc(Cl)cc1S(=O)(=O)N1CCC(c2ccncc2)CC1` showed an activity change, negative = inhibition of -32.1%. With `CCn1c(SCC(=O)N/N=C/c2ccccc2OCC(=O)O)nnc1-c1ccc(C(C)(C)C)cc1` the activity change, negative = inhibition was 0%. With `CCOc1ccccc1Nc1nnc(SCc2ccc(C(=O)OC)o2)s1` the activity change, negative = inhibition was -61.9% (active). Compound `COc1ccc(C(=O)Nc2cc(S(=O)(=O)N3CCCC3)ccc2Cl)cc1` has an activity change, negative = inhibition of -31.9%. For `Cc1ccc(C(=O)Nc2ccc(OCc3cc(=O)n4c5c(sc4n3)CCCC5)cc2)cc1`, the activity change, negative = inhibition was 7.24%. Work on `Cc1ccc(Cl)cc1-n1ncc2c(N3CCC(C(N)=O)CC3)ncnc21` yielded an activity change, negative = inhibition of -7.89%. For `CCc1nc2cccnc2n1-c1ccc(C(=O)O)cc1`, the activity change, negative = inhibition was -6.51%. In the case of `COCCNC(=S)N/N=C/c1c(C)[nH]c2ccccc12`, the activity change, negative = inhibition is reported as -68.5% (active). `COc1ccc(CCNC(=O)C(=O)NCc2ccccc2C)cc1OC` gave an activity change, negative = inhibition of -36%. Compound `Cc1ccc(OCC(=O)Nc2ccc(OCc3cc(=O)n4c(C)csc4n3)cc2)cc1C` has an activity change, negative = inhibition of 18.3%. In the case of `Cc1ccc(/C=N/NC(=O)C2=NNC(c3ccccc3)(c3ccccc3)C2)c(O)c1`, the activity change, negative = inhibition is reported as -93.6% (active). `CN1CCC(N(C)C(=O)c2ccc(Cl)c(S(=O)(=O)Nc3ccc(Cl)cc3)c2)CC1` gave an activity change, negative = inhibition of -3.23%. For `CN(C)S(=O)(=O)c1cccc(NC(=O)COC(=O)C2(c3ccccc3F)CCCC2)c1`, the activity change, negative = inhibition was -26.2%. `COc1cccc(-c2cc(C(=O)Nc3ccc(C)cc3)[nH]n2)c1` showed an activity change, negative = inhibition of 11.2%. In the case of `N#C/C(=C\c1ccccc1F)c1nc2ccccc2c(=O)[nH]1`, the activity change, negative = inhibition is reported as -22.3%. For `Cc1nnc(N/N=C/c2ccccn2)[nH]c1=O`, the activity change, negative = inhibition was -97.8% (active). In the case of `Cc1nc(N2CCCCC2)sc1C=O`, the activity change, negative = inhibition is reported as -68.8% (active). `CCc1ccccc1NC(=O)Cn1c(=O)n(-c2cccc(C)c2)c(=O)c2c1c1cc(OC)ccc1n2C` gave an activity change, negative = inhibition of -23.1%. Work on `CS(=O)(=O)N(CC(=O)NCc1ccco1)c1ccc2c(c1)OCO2` yielded an activity change, negative = inhibition of -9.98%. Compound `CCOc1ccc(NC(=O)CCC(=O)N2CC(C)Oc3ccc(C)cc32)cc1` (centres undefined) has an activity change, negative = inhibition of -10.3%. `Cc1ccc(NC(=O)CSc2nc3c([nH]c4ccccc43)c(=O)n2-c2ccccc2)cc1Cl` gave an activity change, negative = inhibition of -24%. For `Cc1c(Cl)cccc1NC(=O)N1CCN(C(=O)c2nsc3ccccc23)CC1`, the activity change, negative = inhibition was 0%. `Cc1nn(CCOc2ccccc2)c(=O)n1-c1ccccc1F` gave an activity change, negative = inhibition of 69.3%. Work on `Cc1[nH]c2ccccc2c1C(=O)CN1CC(C)CC(C)C1` (centres undefined) yielded an activity change, negative = inhibition of 9.64%. In the case of `COc1ccc(N2CCN(C(=O)C3CCCN(C(=O)c4cc5sccc5n4C)C3)CC2)cc1` (centres undefined), the activity change, negative = inhibition is reported as -14.9%. With `CCOC(=O)CC1COCCN1C(=O)c1cc(COc2ccc(F)c(F)c2)on1` (centres undefined) the activity change, negative = inhibition was 53.9%. `COCn1c(C(O)c2ccccc2)cc2ccccc21` (centres undefined) showed an activity change, negative = inhibition of 3.56%. In the case of `CCOC(=O)c1ccc(N2C(=O)c3n[nH]c(-c4ccco4)c3C2c2ccc(O)cc2)cc1` (centres undefined), the activity change, negative = inhibition is reported as -8.9%. Compound `CCC(=O)N1CCc2cc(S(=O)(=O)NC(C(=O)N3CCc4ccccc4C3)C(C)C)ccc21` (centres undefined) has an activity change, negative = inhibition of -14.7%. For `Oc1c(CN2CCN(c3ccc(F)cc3)CC2)cc(Cl)c2cccnc12`, the activity change, negative = inhibition was -102% (active). For `CCOc1ccc(N(CC)C(=O)c2noc3c2COc2ccc(C)cc2-3)cc1`, the activity change, negative = inhibition was -7.27%. Work on `Cc1ccc(Cl)cc1NC(=O)CCS(=O)(=O)c1ccc(Br)s1` yielded an activity change, negative = inhibition of -33.6%. Compound `O=S(=O)(c1ccc(C2CCCCC2)cc1)N1CCN(c2ccc(Cl)c(Cl)c2)CC1` has an activity change, negative = inhibition of 9.35%. `O=C(CCSCc1ccccc1F)N1CCN(c2ccc(Cl)cc2)CC1` gave an activity change, negative = inhibition of -29.1%. `Cc1ccc(Nc2nc(Cl)c(C=O)s2)cc1` gave an activity change, negative = inhibition of -12.1%. `Cc1ccc(CN2CCc3nc(N4CCN(C)CC4)ncc3C2)cc1` showed an activity change, negative = inhibition of -6.43%. In the case of `COc1ccccc1Nc1cc(C(=O)NCCCN(C)C2CCCCC2)c2ccccc2n1`, the activity change, negative = inhibition is reported as -98.1% (active). For `COc1ccc(C2Sc3ccccc3NC3=C2C(=O)c2ccccc23)c(OC)c1OC` (centres undefined), the activity change, negative = inhibition was -74.4% (active). For `COc1ccc(Cn2c(-c3ccc(Cl)cc3)c[n+]3ccccc23)cc1`, the activity change, negative = inhibition was -95.3% (active). With `CC1=NN(Cc2ccccc2)C(=O)/C1=C/c1ccc(N(C)C)cc1` the activity change, negative = inhibition was -61.8% (active). `CCOC(=O)c1ccc(CSc2nnc3cc(C)c4ccccc4n23)cc1` gave an activity change, negative = inhibition of 0.725%. In the case of `O=C(CSc1nc2nccnc2c(=O)n1Cc1cccs1)Nc1ccccc1F`, the activity change, negative = inhibition is reported as -31.3%. Compound `Cc1ccccc1S(=O)(=O)N[C@H]1CC[C@@]23CCCN2C(=O)CCC[C@H]3[C@H]1C` has an activity change, negative = inhibition of -19.4%. `COC(=O)c1scc(-c2ccc(C)cc2)c1S(=O)(=O)Nc1cc(Cl)c(OC)cc1OC` showed an activity change, negative = inhibition of -32.1%. Work on `COC(=O)c1ccc(C(=O)NC2CC(C)(C)Cc3c2cnn3-c2ccc(F)cc2)nc1` (centres undefined) yielded an activity change, negative = inhibition of 29.8%. `N#Cc1cccc(CN2CCC(=O)N([C@H](CO)c3ccccc3)CC2)c1` showed an activity change, negative = inhibition of -24.2%. `O=C(COc1cc(Cl)c(Cl)cc1Cl)NC(=O)NC1CCCC1` gave an activity change, negative = inhibition of 65.3%. `Oc1ccccc1-c1nc2ccc(Cl)cn2c1Nc1ccc2c(c1)OCCO2` showed an activity change, negative = inhibition of -5.59%. With `Cc1ccc(-c2nc3cccc(C)n3c2Nc2ccc3c(c2)OCCO3)cc1` the activity change, negative = inhibition was 76%. With `O=C(c1ccco1)n1nc(-c2ccc(Cl)cc2)nc1NCc1ccccc1` the activity change, negative = inhibition was -5.57%. With `CCn1cc2nc(SCc3ccccc3Cl)n(CCc3ccccc3)c(=O)c2n1` the activity change, negative = inhibition was -14.7%. `Cc1ccc(OCCSc2nc(C)c(Cc3ccccc3)c(=O)[nH]2)cc1` showed an activity change, negative = inhibition of -3.53%. With `O=C(CCCN1C(=O)/C(=C/c2ccccc2)SC1=S)Nc1ccc(O)cc1` the activity change, negative = inhibition was -85.4% (active). In the case of `O=C(CN1CCN(C(=S)NC2CCCC2)CC1)Nc1ccc(Oc2ccccc2)cc1`, the activity change, negative = inhibition is reported as -79.5% (active). For `COc1ccc(SCc2cc(=O)c3ccc(C)c(C)c3[nH]2)cc1`, the activity change, negative = inhibition was -8.87%. Compound `O=C(NCc1ccc(F)cc1)c1ccc2nc(N3CCCCC3)sc2c1` has an activity change, negative = inhibition of 65.5%. With `O=C(NCCCN1CCN(c2cccc(Cl)c2)CC1)c1nnc(Cc2ccc(F)cc2Cl)o1` the activity change, negative = inhibition was -14.1%. `COc1ccc(-c2c(C)nn3c(N4CCC(C(=O)NCCC(C)C)CC4)cc(C)nc23)cc1OC` showed an activity change, negative = inhibition of 1.6%. `COc1ccc(Cl)cc1NC(=O)CN(C)C(=O)c1cc(-c2cccs2)nn1-c1ccccc1` gave an activity change, negative = inhibition of -21.5%. Compound `COC(=O)C1C(=O)NCC1c1ccc(OC)cc1` (centres undefined) has an activity change, negative = inhibition of 19.2%. Work on `Cc1ccccc1-c1csc(C(O)c2cccc(Cl)c2)n1` (centres undefined) yielded an activity change, negative = inhibition of -10.3%. Compound `COc1cc(C2C(C(=O)Nc3ccc(F)cc3)=C(C)Nc3nc(CCCO)nn32)cc(OC)c1OC` (centres undefined) has an activity change, negative = inhibition of 8.48%. With `CN(C)CCCNC(=O)/C=C/c1ccc(OCc2c(F)cccc2Cl)cc1` the activity change, negative = inhibition was -62.7% (active). Compound `Cc1ccccc1-n1c(C)cc(/C=N/NC(=O)c2ccc(CN3CCOCC3)cc2)c1C` has an activity change, negative = inhibition of -25.2%. `COc1cccc(-c2nnc(SCC(=O)N3CCC(C)CC3)o2)c1` showed an activity change, negative = inhibition of -9.59%. Work on `Cc1nc2c(-c3ccccc3)c(C)nn2c(C)c1CCC(=O)NCCc1ccccc1` yielded an activity change, negative = inhibition of 11.4%. With `O=C(c1cccc(F)c1)N1CCN(c2ccc([N+](=O)[O-])c(N3CCCCC3)c2)CC1` the activity change, negative = inhibition was -60.2% (active). With `CCCNC(=O)CCC(=O)N1Cc2ccccc2Oc2ncccc21` the activity change, negative = inhibition was 2.27%. With `COc1ccc(Cl)cc1-n1c(CCC(=O)O)ccc1-c1ccc(C)cc1` the activity change, negative = inhibition was 10.6%.
